27 compounds from PubChem BioAssay (NCATS) can be followed below.

Experiment [1] can be described thus: Primary qHTS for inhibitors of nuclear receptor binding SET domain protein 2 (NSD2) in an isogenic RCH-ACV NSD2 p.E1099K mutant (9B) (AID 1645876; also: nearly all actives have a fitted effect of over 70% in size; also: potency is read from the fitted curve at half-maximal effect; as to activity change, negative = viability loss: % is scaled to controls: 0 for no effect and ±100 for the full control effect). (Quantitative high-throughput screening tests each substance at several concentrations.)
A short description of experiment [2]: Primary qHTS for inhibitors of nuclear receptor binding SET domain protein 2 (NSD2) in an RCH-ACV wild type WT cells (2C) (AID 1645877). Also: nearly all actives have a fitted effect of over 70% in size. Also: potency is read from the fitted curve at half-maximal effect. As to activity change, negative = cell killing: % is scaled to controls: 0 for no effect and ±100 for the full control effect.
Experiment [3] has as its target Catechol O-methyltransferase (Homo sapiens) (UniProt P21964). Nature of the experiment: Confirmatory Screen for Target Class Profiling of Small Molecule Inhibitors of Methyltransferases (AID 1745852). As to activity change, negative = inhibition: % is scaled to controls: 0 for no effect and ±100 for the full control effect. To be noted: MTase-Glo luminescence, SAH detection, recombinant enzyme; measured here: COMT max response; stronger effect = lower value.
Experiment [4] addresses Guanidinoacetate N-methyltransferase (Homo sapiens) (UniProt Q14353). Described as above. To be noted: MTase-Glo luminescence, SAH detection, recombinant enzyme; activity change, negative = inhibition: at 57.3 µM (top of the series) unless noted.
The target in experiment [5] is Rap guanine nucleotide exchange factor 3 (Homo sapiens) (UniProt O95398). In words: Confirmatory qHTS for agonist of cAMP-regulated guanine nucleotide exchange factor 3 (EPAC1) (AID 1645881).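 Also: EPAC1 catalysed release of BODIPY-GDP from Rap1B seen as fluorescence loss; 100% = effect of cAMP agonist control; nearly all actives have a fitted effect of over 75% in size.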
The target of experiment [6] is Rap guanine nucleotide exchange factor 4 (Homo sapiens) (UniProt Q8WZA2). In words: Confirmatory qHTS for agonist of cAMP-regulated guanine nucleotide exchange factor 4 (EPAC2) (AID 1645884).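 Also: nucleotide exchange releases bodipy-GDP from Rap1 and this lowers its fluorescence; % is scaled to controls: 0 for no effect and ±100 for the full control effect; nearly all actives have a fitted effect of over 65% in size.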
The target of experiment [7] is Rap guanine nucleotide exchange factor 3 (Homo sapiens) (UniProt O95398). Nature of the experiment: Confirmatory qHTS for antagonist of cAMP-regulated guanine nucleotide exchange factor 3 (EPAC1) (AID 1645880).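 Also: plate controls were DMSO only for no effect and full effect of the ATA control for full effect; nearly all actives have a fitted effect of over 55% in size.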 The procedure, abridged:
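Released BODIPY-GDP fluoresces less than Rap1-bound BODIPY-GDP; the signal is followed at 480/540 nm at 5-min intervals over 30 min, after 5 min at room temperature. Reactions contain 100 nM EPAC1, 250 nM RAP1B-BODIPY-GDP and 50 uM GDP; results are normalized to ATA and DMSO.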

Experiment [8] deals with Rap guanine nucleotide exchange factor 4 (Homo sapiens) (UniProt Q8WZA2). Nature of the experiment: Confirmatory qHTS for antagonist of cAMP-regulated guanine nucleotide exchange factor 4 (EPAC2) (AID 1645885). Also: potency is read from the fitted curve at half-maximal effect; nearly all actives have a fitted effect of over 25% in size.

Results filed as inconclusive are left out. Activity calls are given as the source filed them. Calls follow the shape of the dose curve; as a rule, active = well fitted curve in the direction sought with a large enough effect; inconclusive = small, poorly fitted or top-dose-only effect, or another doubt; inactive = no such curve, though single readings can be large; an effect the other way counts as inactive or inconclusive.

Chain of Rap guanine nucleotide exchange factor 3 (Homo sapiens) (O95398 whole entry, looked up): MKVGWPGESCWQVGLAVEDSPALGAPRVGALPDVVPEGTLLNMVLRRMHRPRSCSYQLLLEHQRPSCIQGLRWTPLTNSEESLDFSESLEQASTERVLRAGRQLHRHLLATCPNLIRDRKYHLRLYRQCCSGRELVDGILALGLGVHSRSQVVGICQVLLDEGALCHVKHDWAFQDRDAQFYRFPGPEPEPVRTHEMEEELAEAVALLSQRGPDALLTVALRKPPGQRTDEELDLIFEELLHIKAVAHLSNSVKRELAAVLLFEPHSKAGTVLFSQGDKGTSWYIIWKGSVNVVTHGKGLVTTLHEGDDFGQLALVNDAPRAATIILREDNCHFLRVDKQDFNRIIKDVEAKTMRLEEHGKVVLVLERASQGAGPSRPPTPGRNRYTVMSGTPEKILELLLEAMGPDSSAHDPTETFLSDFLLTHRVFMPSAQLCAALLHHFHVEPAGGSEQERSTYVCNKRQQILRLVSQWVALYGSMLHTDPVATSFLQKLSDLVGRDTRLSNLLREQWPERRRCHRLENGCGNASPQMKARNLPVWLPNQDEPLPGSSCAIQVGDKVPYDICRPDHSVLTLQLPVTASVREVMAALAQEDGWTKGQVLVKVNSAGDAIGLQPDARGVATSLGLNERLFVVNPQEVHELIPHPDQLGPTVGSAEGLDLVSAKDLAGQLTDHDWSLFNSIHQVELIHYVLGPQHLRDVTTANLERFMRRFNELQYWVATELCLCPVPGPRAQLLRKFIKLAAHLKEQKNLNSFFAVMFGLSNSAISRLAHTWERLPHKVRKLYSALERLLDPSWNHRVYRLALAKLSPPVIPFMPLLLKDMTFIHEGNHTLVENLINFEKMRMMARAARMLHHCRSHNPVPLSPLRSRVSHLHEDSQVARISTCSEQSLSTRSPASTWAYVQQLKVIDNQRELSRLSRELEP
Chain of Rap guanine nucleotide exchange factor 4 (Homo sapiens) (Q8WZA2 whole entry, looked up): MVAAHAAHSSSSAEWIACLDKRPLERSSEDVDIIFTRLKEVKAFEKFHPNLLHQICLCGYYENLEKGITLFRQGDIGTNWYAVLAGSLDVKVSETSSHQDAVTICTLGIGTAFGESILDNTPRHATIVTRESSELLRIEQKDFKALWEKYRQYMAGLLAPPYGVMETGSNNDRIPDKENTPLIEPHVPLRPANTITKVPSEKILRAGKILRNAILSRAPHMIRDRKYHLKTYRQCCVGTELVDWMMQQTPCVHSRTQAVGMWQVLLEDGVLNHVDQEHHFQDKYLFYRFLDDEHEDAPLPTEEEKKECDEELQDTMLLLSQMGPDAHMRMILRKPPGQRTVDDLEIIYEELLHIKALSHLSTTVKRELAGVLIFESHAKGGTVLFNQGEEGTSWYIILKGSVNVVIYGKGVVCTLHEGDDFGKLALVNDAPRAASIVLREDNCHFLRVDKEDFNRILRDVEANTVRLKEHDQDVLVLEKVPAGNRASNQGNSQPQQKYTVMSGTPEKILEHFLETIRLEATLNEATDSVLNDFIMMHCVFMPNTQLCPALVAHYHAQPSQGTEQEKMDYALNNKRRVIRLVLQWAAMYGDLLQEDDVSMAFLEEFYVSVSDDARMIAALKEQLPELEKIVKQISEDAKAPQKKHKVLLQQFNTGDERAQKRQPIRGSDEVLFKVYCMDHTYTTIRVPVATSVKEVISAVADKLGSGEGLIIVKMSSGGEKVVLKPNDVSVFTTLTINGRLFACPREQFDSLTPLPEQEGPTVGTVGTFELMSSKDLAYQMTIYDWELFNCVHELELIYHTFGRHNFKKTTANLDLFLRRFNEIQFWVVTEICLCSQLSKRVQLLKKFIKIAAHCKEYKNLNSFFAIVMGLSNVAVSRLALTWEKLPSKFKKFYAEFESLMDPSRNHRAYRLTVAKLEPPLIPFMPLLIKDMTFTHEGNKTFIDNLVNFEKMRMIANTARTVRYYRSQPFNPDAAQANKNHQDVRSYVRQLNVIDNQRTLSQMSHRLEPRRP
Chain of Catechol O-methyltransferase (Homo sapiens) (P21964 whole entry, looked up): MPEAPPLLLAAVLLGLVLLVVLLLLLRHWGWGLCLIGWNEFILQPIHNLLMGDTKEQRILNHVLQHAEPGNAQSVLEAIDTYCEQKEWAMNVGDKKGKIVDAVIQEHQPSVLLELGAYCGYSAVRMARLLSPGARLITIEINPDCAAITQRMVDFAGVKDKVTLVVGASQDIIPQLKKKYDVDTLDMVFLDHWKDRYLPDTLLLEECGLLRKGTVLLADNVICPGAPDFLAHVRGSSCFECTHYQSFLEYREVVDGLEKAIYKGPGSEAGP

`CC(=O)O[C@H]1C[C@@H](OC(C)=O)C(C)(C)C2C[C@@H](O)[C@]3(C)C(CC[C@@]4(C)[C@H](C5=CC(=O)OC5O)C[C@H]5O[C@]543)[C@]21C` (some centres not stated): the Potency entry in experiment [1] and in experiment [2] was “inactive” in each case.

As for `C/C=C(\C)C(=O)OC1CC2C(C)(C)OC(=O)CC(OC(C)=O)C2(C)C2CC(OC(=O)C(C)C)C3(C)C(c4ccoc4)CC4OC43C12C` (configuration not stated), the Potency entry in experiment [1] and in experiment [2] was “inactive” each time.

For `COC1CC(O[C@H]2CC[C@@]3(C)C(=CCC4C3C(O)[C@@H](O)[C@]3(C)[C@@H](C(C)=O)CC[C@]43O)C2)OC(C)C1OC1CC(OC)C(OC2OC(C)C(O)C(O)C2O)C(C)O1` (some centres not stated), the activity change, negative = viability loss in experiment [1] was -2.91% [at 9.23 µM] (inactive). Further, the activity change, negative = cell killing in experiment [2] was -4.48% [at 9.23 µM] (inactive).

Consider `CN1CCCC1CCOC(c1cc2nccc(C(=O)O)c2[nH]1)c1ccccc1Cl` (configuration not stated), for which the Potency entry in experiment [1] and in experiment [2] was “inactive” in each case.

Consider `COc1cc(C(=O)O[C@H]2[C@@H]3C=CO[C@@H](O[C@@H]4O[C@H](CO)[C@@H](O)[C@H](O)[C@H]4O)[C@@H]3[C@@]3(CO)O[C@@H]23)ccc1O`, for which the Potency result in experiment [1] and in experiment [2] was “inactive” each time. In addition, the activity in experiment [3] was -83.5%. In experiment [4], the activity change, negative = inhibition was -1.53% [at 29.8 µM].

For the compound `CCC(C)(OC(C)=O)C(=O)O[C@H]1[C@H](OC(C)=O)C[C@@H]2[C@@](C)([C@@H]3C[C@H]4C=CO[C@H]4O3)[C@H](C)C[C@H](OC(C)=O)[C@@]2(COC(C)=O)[C@@]12CO2` (some centres not stated), the Potency entry in experiment [1] and in experiment [2] was “inactive” in each case.

As for `COC1CC(OC2CCC3(C=O)C(CCC4C3CCC3(C)C(C5=CC(=O)OC5)CCC43O)C2)OC(C)C1OC1OC(CO)C(O)C(O)C1O` (configuration not stated), the results for the Potency in experiment [1] and in experiment [2] were 85.8 nM (active) and 153 nM (active), respectively.

For the compound `CO[C@H]1[C@H](O)[C@H](O[C@H]2CC[C@]3(C)C4CC[C@]5(C)[C@H](C6=CC(=O)OC6)CC[C@]5(O)C4CC[C@@H]3C2)O[C@@H](C)[C@@H]1O` (some centres not stated), the Potency is 22.4 nM (active) in experiment [1] and 28.2 nM (active) in experiment [2].

Take `CC1=C2C(=O)C3[C@@H](CC=C4C[C@@H](O)CC[C@@]43C)[C@@H]2CC[C@]12O[C@@H]1C[C@H](C)CN[C@H]1[C@H]2C` (some centres not stated): the Potency entry in experiment [1] and in experiment [2] was “inactive” in each case.

As for `CC[C@H]1CN2CC[C@H]1C[C@@H]2[C@@H](O)c1ccnc2ccc(OC)cc12`, the Potency entry in experiment [1] and in experiment [2] was “inactive” each time.

In the case of `CCCN1CCO[C@H]2c3cc(O)ccc3OC[C@@H]21`, the Potency entry in experiment [1] and in experiment [2] was “inactive” each time.

For the compound `C[C@@]1(C(=O)O)CC[C@]2(C)CC[C@]3(C)C4=CC(=O)c5cc(O)c(O)cc5[C@]4(C)CC[C@@]3(C)[C@@H]2C1`, the Potency entry in experiment [1] and in experiment [2] was “inactive” each time.

Take `C[C@@H]1C(=O)O[C@H]2[C@H](O)[C@@]34[C@@H]5OC(=O)[C@@]3(O[C@@H]3OC(=O)[C@@H](O)[C@@]34[C@H](C(C)(C)C)[C@H]5O)[C@@]12O`: the Potency entry in experiment [1] and in experiment [2] was “inactive” throughout.

Consider `CCCCCc1cc(O)c2c(c1)OC(C)(C)[C@@H]1CCC(C)=C[C@@H]21`, for which the Potency result in experiment [5] and in experiment [6] was “inactive” in each case.

For the compound `CCN1C[C@]2(COC)[C@H](O)C[C@H](OC)[C@]34[C@@H]5C[C@]6(O)[C@H](OC(=O)c7ccccc7)[C@@H]5[C@@](O)([C@H]([C@H](OC)[C@H]23)[C@@H]14)[C@@H](O)[C@@H]6OC`, the Potency entry in experiment [1] and in experiment [2] was “inactive” in each case.

With `C=CC(C)(C)c1[nH]c2cccc3c2c1C[C@@H]1[C@@H]3[C@@H](OC(C)=O)[C@H](C)CN1C`, the Potency entry in experiment [1] and in experiment [2] was “inactive” throughout.

Regarding `O=C1CN=C(c2ccccc2)c2cc(Cl)ccc2N1CC1CC1`, the outcome in experiment [7] was “inactive”. For the same compound, the Potency result in experiment [5] is “inactive”. Further, the Potency in experiment [8] was 55500 nM (active).

Take `C=C[C@H]1CN2CC[C@H]1C[C@@H]2[C@@H](O)c1ccnc2ccccc12`: the Potency result in experiment [1] and in experiment [2] was “inactive” each time.

Turning to `Oc1ccc2c3c1O[C@H]1[C@H](N(CCCl)CCCl)CC[C@@]4(O)[C@@H](C2)N(CC2CC2)CC[C@]314`, the activity change, negative = viability loss in experiment [1] was -5.8% [at 9.23 µM] (inactive). In experiment [2], the activity change, negative = cell killing is -7.37% [at 9.23 µM] (inactive).

As for `CCN1CC2(COC)C3[C@@H](OC)C4C1C3(C1C[C@]3(O)[C@H](OC(=O)c5ccccc5)C1[C@]4(OC(C)=O)[C@@H](O)[C@@H]3OC)[C@H](OC)C[C@H]2O` (some centres not stated), the Potency entry in experiment [1] and in experiment [2] was “inactive” each time.

Take `CN1C(=O)N(c2ccc(C#N)c(C(F)(F)F)c2)C(=O)[C@]1(CO)c1ccccc1`: the Potency result in experiment [1] and in experiment [2] was “inactive” throughout.

For `CN1C(=O)c2ccccc2NC(=O)C1Cc1ccccc1` (configuration not stated), the Potency result in experiment [1] and in experiment [2] was “inactive” each time.

Turning to `CC(=O)OC12C(O)C(C)C3(O)C4C=C(C)C(=O)C4CC(CO)=CC3C1C2(C)C` (configuration not stated), the Potency result in experiment [1] and in experiment [2] was “inactive” each time.

As for `C[C@@]12C[C@@H](c3ccoc3)OC(=O)C1CC[C@]1(C)[C@H]2[C@H]2C=C[C@]1(O)C(=O)O2` (some centres not stated), the Potency entry in experiment [1] and in experiment [2] was “inactive” in each case.

As to `CCN1C[C@]2(OC(=O)c3ccccc3NC(C)=O)CC[C@H](OC)[C@@]34[C@@H]2C[C@@H]([C@@H]13)[C@@]1(O)C[C@H](OC)[C@H]2C[C@@H]4[C@]1(O)[C@H]2OC`, the Potency result in experiment [1] and in experiment [2] was “inactive” throughout.

`COC(=O)C12C(=O)C(C)(O)C(=O)C1(C)C(C)=CC1C34CCC(OC3=O)C(C)(CO)C4CCC12C` (configuration not stated): the Potency entry in experiment [1] and in experiment [2] was “inactive” in each case.

`C/C=C(\C)C(=O)OC1C(C)OC(OC2C(C)OC(OC3CCC4(C)C(=CCC5C4CCC4(C)C(C(C)OC6OC(COC7OC(CO)C(O)C(O)C7O)C(O)C(O)C6O)CCC54O)C3)CC2OC)C(O)C1OC` (configuration not stated): in experiment [1], the activity change, negative = viability loss was -3.12% [at 9.23 µM] (inactive). The activity change, negative = cell killing in experiment [2] is -10% [at 9.23 µM] (inactive).
